An excerpt weighted towards active compounds, which were near 2.1% of everything screened.
PABP1 MLLE inh: blocks PAM2 peptide binding to the PABP1 MLLE domain; GST-MLLE / FITC-PAM2 fluorescence polarization; actives 0.36% (n = 360,000); inhibition, % at 20 µM; P11940; AID 588489; in the data active means inhibition above about 35%, passing the limit was not always enough
PABP FP inh: blocks human PABP binding to poly(A) RNA | P11940 | fluorescence polarization | inhibition, % at 35 µM | actives 1% (n = 290,000);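 further: calls also rest on retests at 20 µM and on dose response follow-up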
NRP1-CendR mod: NRP-1/CendR interaction modulation; O14786; FAM-RPARPAR peptide binding to NRP-1, fluorescence polarization; inhibition, % at 25 µM; actives 0.85% (n = 360,000); AID 602438;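 active means inhibition or corrected inhibition above about 18%, plus a signal ratio from 0.5 to 1.5, limit read from the data, passing the limit was not always enough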
eIF4H FP inh: inhibitors of RNA binding by human eIF4H; eIF4H fluorescence polarization binding assay; Q15056; AID 2012; inhibition, % at 35 µM; actives 0.94% (n = 290,000);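 further: calls also rest on retests at 20 µM and on dose response follow-up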
Of the large screens only hits and unclear results are named; the others gave an inactive call. Unless noted, how the calls were made is not given here.

COc1ccc(Br)cc1/C=c1\sc2nc(-c3ccco3)nn2c1=O	PABP FP inh 87, eIF4H FP inh 94
COc1ccccc1C(=O)Oc1cc(C)[nH]c(=O)c1[N+](=O)[O-]	none
COc1ccc(N(C(=O)c2cccnc2)S(=O)(=O)c2ccccc2)cc1	NRP1-CendR mod 24
CCCC(=O)Nc1ccc(C(=O)N/N=C/c2ccc([N+](=O)[O-])o2)cc1	none
COc1cc(C(=S)N2CCOCC2)cc(OC)c1OS(=O)(=O)c1ccc(NC(C)=O)cc1	none
COC(=O)C1=C(C)N(Cc2ccccc2)C(=NCCCCO)N[C@H]1c1ccccc1	PABP FP inh 84 (no result: PABP1 MLLE inh, NRP1-CendR mod)
COc1ccc(COc2cc(-c3cccc(OC)c3)nc3ccc(NC(=O)c4ccc(N(C)C)cc4)cc23)cc1	NRP1-CendR mod 28
COc1ccc(S(=O)(=O)NC(C)C(=O)Nc2ccc3c(c2)OCCO3)cc1OC (stereo unspecified)	none
CC(=O)OC(c1nc2ccccc2c(=O)n1C1CC2(OC1=O)c1ccccc1N1C(=O)C(C)(C)N(O)C12)C(C)C (stereo unspecified)	none
CC(C)(Oc1ccc(Cl)cc1)C(=O)NCc1ccc(S(N)(=O)=O)cc1	eIF4H FP inh 66
CCOC(=O)c1csc(NC(=O)CSc2nnnn2-c2ccc(OC)cc2)n1	none
O=C(Nc1ccccc1)c1cc2ccc3ccccc3c2s1	none
COC(=O)c1ccc(CN(C(=O)N2CCN(C)CC2)S(=O)(=O)c2ccc(C)cc2)cc1	none (no result: PABP FP inh, eIF4H FP inh)
Cc1cc(C)c(S(=O)(=O)c2ccccc2)c(=O)[nH]1	none
O=C(Cn1c(=O)oc2ccccc21)Nc1ccccc1Cl	none
CN(C)CCN1CCN(C2CN(Cc3ccc([N+](=O)[O-])cc3)S(=O)(=O)C2)CC1 (stereo unspecified)	NRP1-CendR mod 22 (no result: PABP FP inh, eIF4H FP inh)
CCCC(=O)NC(=S)Nc1cccc(Cl)c1N1CCCC1	PABP1 MLLE inh 45
CCN(CC)Cc1c(O)c(Cl)cc2c(C)cc(=O)oc12	PABP1 MLLE inh 41, eIF4H FP inh inconclusive
O=C(/C=C/c1ccco1)NC(=S)Nc1cccc(C(=O)O)c1	PABP FP inh 72.0, eIF4H FP inh 86.3
Cc1ccc(NS(=O)(=O)c2ccc(C(=O)Nc3nncs3)cc2)cc1	none (no result: PABP FP inh, eIF4H FP inh)
CCc1nnc(NC(=O)c2cc(-c3ccccn3)nc3ccc(Br)cc23)s1	none
CN(C)c1ccc(CNCc2cccnc2)cc1	none (no result: PABP FP inh, eIF4H FP inh)
Cc1ccc(-c2nnc(Nc3ccc4c(c3)OCO4)c3ccccc23)cc1S(=O)(=O)NCCO	none
COc1ccccc1CNC(=O)C1CCCN(S(=O)(=O)c2cccs2)C1 (stereo unspecified)	none
CCC(=O)Nc1nc2nc(-c3ccccc3)cc(-c3ccccc3)n2n1	NRP1-CendR mod 21
Cc1cc(SCC(=O)c2ccccc2)nc(C)n1	NRP1-CendR mod 26.1
Cc1cc(C)nc(SCNC(=O)c2ccccc2)n1	PABP1 MLLE inh 43.1
COc1ccc(C(=O)N[C@H](C(=O)Nc2nc3c(s2)CCCC3)C(C)C)cc1	NRP1-CendR mod 26
Cc1cc(-c2ccc(S(=O)(=O)NCc3ccc(F)cc3)cc2)on1	none
NC(=O)c1ccc(NC(=O)COc2ccc(-n3cnnn3)cc2)cc1	none (no result: PABP FP inh, eIF4H FP inh)
O=C(Cc1cccs1)NNC(=S)NCc1ccc(Cl)cc1	none
O=C(Nc1ccc(N2CCOCC2)cc1)c1cc(-n2cnnc2)ccc1Cl	NRP1-CendR mod 26.2
C[C@@H]1CC=C[C@H]2[C@H]1C(=O)N(Cc1ccccc1)[C@H]2c1ccc(/C=C/c2ccccc2)cc1F	NRP1-CendR mod 29
CN1CCN(CC(=O)Nc2sc3c(c2C(=O)Nc2ccccc2)CCCC3)CC1	PABP FP inh 59.9
COc1ccccc1N(CC(=O)NCCSCc1ccccc1)S(=O)(=O)c1ccc(C)cc1	NRP1-CendR mod 19
Cc1ccc(S(=O)(=O)Cc2ccc(C(=O)N3CCc4ccccc4C3)o2)cc1	PABP FP inh 51, eIF4H FP inh 90
CCN(C(=O)COc1ccc(C(C)=O)cc1)c1cccc2ccccc12	NRP1-CendR mod 36 (no result: PABP FP inh, eIF4H FP inh)
Cc1cccc(NCCNc2cccc(C)c2)c1	none
O=C(O)CSc1nnc(-c2ccc(Cl)cc2Cl)n1-c1ccc(Cl)cc1	NRP1-CendR mod 26
COc1ccc(C2=CC3=C(Br)C(=O)C(C)(O)C(=O)C3=CO2)cc1 (stereo unspecified)	PABP FP inh 56
O=C(Cc1ccc(S(=O)(=O)N2CCOCC2)s1)Nc1cc(Cl)ccc1Cl	none (no result: PABP FP inh, eIF4H FP inh)
Cc1c(C(=O)N2CCOCC2)c(S(=O)(=O)Nc2cccc(F)c2)c(C)n1C	none
Cc1nn(C)c2c(=O)c(=O)c2n(C)[nH]1	none
Cc1ccc(F)c(S(=O)(=O)NC(=O)C2(C)CCN2C(=O)CC2CCCCC2)c1 (stereo unspecified)	none (no result: PABP FP inh, eIF4H FP inh)
Nc1cc2c(cc1[N+](=O)[O-])OCO2	PABP FP inh 41
C=CCn1c(N)cc(=O)nc1SC(C)C(=O)Nc1cccc2ccccc12 (stereo unspecified)	NRP1-CendR mod 22
C=CCOn1c(=O)c(-c2cc3ccccc3o2)[n+]([O-])c2ccccc21	PABP FP inh 47, eIF4H FP inh 58
Cc1nc2c(OCCC3CCCCC3)cccn2c1N(C)C(=O)CCC1CCCC1	NRP1-CendR mod 26 (no result: PABP FP inh, eIF4H FP inh)
Cc1cccc(NC(=O)c2sc3nc4c(c(-c5cccs5)c3c2N)CN(C)CC4)c1	PABP FP inh 68, eIF4H FP inh 110
Cc1ccccc1-c1nnc(SC(C)C(=O)NC2CCCC2)o1 (stereo unspecified)	none (no result: PABP FP inh, eIF4H FP inh)
O=C(c1ccc(=O)[nH]n1)N1CCN(S(=O)(=O)c2cccc(F)c2)CC1	none (no result: PABP FP inh, eIF4H FP inh)
COc1ccccc1Nc1nc2nonc2nc1N1CCC(C)CC1	none
Cc1ccc(-c2nc3s/c(=C\c4ccco4)c(=O)n3n2)cc1	PABP FP inh 45, eIF4H FP inh 82
Cc1ccc2nc(/C(C#N)=C\c3ccc(Oc4ccc([N+](=O)[O-])cn4)cc3)[nH]c2c1	eIF4H FP inh inconclusive
C=CCn1c(NC(=O)c2ccccc2)nc2ccccc21	NRP1-CendR mod 26
CC(C)c1cc(Cn2c3ccccc3c(=O)n2C(C)Cn2cc(-c3ccc(C(C)(C)C)cc3)nn2)on1 (stereo unspecified)	none (no result: PABP1 MLLE inh, PABP FP inh, eIF4H FP inh)
O=C(Cn1cnc2ccccc2c1=O)N/N=C/c1ccc(Br)cc1	NRP1-CendR mod 23
CC(C)C[C@H](N)c1cn([C@@H](CCCCN)C(=O)N2CCNCC2)nn1	PABP FP inh 51.8
CC(=O)NCCOc1cccc2cccnc12	none
C=CCn1c(SCC(=O)NC2CC2)nc2sc(CC)cc2c1=O	none
Cc1cc(OC(C)C(=O)NC(Cc2c[nH]c3ccc(O)cc23)C(=O)O)c2c(C)cc(=O)oc2c1 (stereo unspecified)	none
CCCc1cc(=O)oc2c(CN3CCCC3)c(O)c(Cl)cc12	PABP FP inh 116, eIF4H FP inh 108
CC(C)NC(=O)c1sc2nc3c(c(-c4cccs4)c2c1N)CN(C)CC3	none
CC(C)(C)c1ccc(C(=O)CC(Sc2ccc(Cl)cc2)C(=O)O)cc1 (stereo unspecified)	PABP1 MLLE inh 46
Cc1ccc(NCC(=O)N/N=C/c2cccc(Oc3ccccc3)c2)cc1	NRP1-CendR mod 41

Screening data from PubChem BioAssay.
